Data from PubChem BioAssay (NCATS).
Results filed as inconclusive are left out. Active and inactive are the calls of the source. Calls follow the shape of the dose curve; as a rule, active = well fitted inhibition curve with a large enough effect; inconclusive = small, poorly fitted or top-dose-only effect; inactive = flat fitted curve, though single readings scatter.

Columns and labels:
Experiment in all cases: qHTS profiling for inhibitors of Plasmodium falciparum proliferation (AID 504749); also: nearly all actives have a fitted effect of over 60% in size
Details in all cases: P. falciparum in erythrocytes, SYBR Green DNA, 72 h; series mostly up to 28.7 µM
CP262 = system: CP262
In short: (§1)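 Three-day growth assay of blood-stage parasites in erythrocytes (0.3% parasitemia, 2.5% hematocrit) at 37 C, 5% CO2, quantified by SYBR Green DNA staining after overnight detergent lysis.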

CP265 = system: CP265
In short: as §1

CP266 = system: CP266
In short: as §1

CP268 = system: CP268
In short: as §1

CP269 = system: CP269
In short: as §1

CP286 = system: CP286
In short: as §1

CP291 = system: CP291
In short: as §1

CP297 = system: CP297
In short: as §1

CP305 = system: CP305
In short: as §1

CP315 = system: CP315
In short: as §1

CP325 = system: CP325
In short: as §1

CP329 = system: CP329
In short: as §1

CP335 = system: CP335
In short: as §1

DFO2036 = system: DFO2036
In short: as §1

DIV14 = system: DIV14
In short: as §1

DIV17 = system: DIV17
In short: as §1

DIV30 = system: DIV30
In short: as §1

Dd2 = system: Dd2
In short: as §1

ECU = system: ECU
In short: as §1

FAB9 = system: FAB9
In short: as §1

GB4 = system: GB4
In short: as §1

HB3 = system: HB3
In short: as §1

ICS = system: ICS
In short: as §1

N140 = system: N140
In short: as §1

P93_24 = system: P93_24
In short: as §1

P94_40 = system: P94_40
In short: as §1

PAD = system: PAD
In short: as §1

PC15 = system: PC15
In short: as §1

PC26 = system: PC26
In short: as §1

PC49 = system: PC49
In short: as §1

SC27B = system: SC27B
In short: as §1

TAB109 = system: TAB109
In short: as §1

TAB113 = system: TAB113
In short: as §1

TAB165 = system: TAB165
In short: as §1

W2 = system: W2
In short: as §1

Measured: Potency
Potency is read from the fitted curve at half-maximal effect.

CC(C)C[C@@H](NC(=O)[C@H](Cc1ccccc1)NC(=O)c1cnccn1)B(O)O
active: CP262 95.3 nM | CP265 112 nM | CP266 169 nM | CP268 95.3 nM | CP269 135 nM | CP286 63.1 nM | CP291 135 nM | CP297 269 nM | CP305 675 nM | CP315 190 nM | CP325 135 nM | CP329 95.3 nM | CP335 95.3 nM | DFO2036 100 nM | DIV14 426 nM | DIV17 301 nM | DIV30 190 nM | Dd2 100 nM | ECU 126 nM | FAB9 141 nM | GB4 107 nM | HB3 79.4 nM | ICS 44.7 nM | N140 70.8 nM | P93_24 79.4 nM | P94_40 112 nM | PAD 112 nM | PC15 79.4 nM | PC26 213 nM | PC49 141 nM | SC27B 100 nM | TAB109 35.5 nM | TAB113 100 nM | TAB165 112 nM | W2 75.7 nM
